Test results reported in PubChem BioAssay AID422 (Emory University Molecular Libraries Screening Center, 2006).
Among all 160,000 compounds or so, about 310 (0.19%) were called active. This is one part of a sample in which actives are shown more often than they occur. Cut-off read from the data, not from the text of the source: active = inhibition above about 30%; inactive = the rest.

target: 14-3-3 protein gamma (Homo sapiens) (UniProt P61981); assay: 14-3-3 gamma/Raf peptide interaction modulators – biochemical, fluorescence polarization, primary screen (AID 422); conditions: FP, 14-3-3gamma / TMR-pS259-Raf peptide binding; at 40 µM; stronger effect = higher value;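 note: 0% = protein plus tracer without compound and 100% = blank with tracer alone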
Sequence (P61981 whole entry, looked up): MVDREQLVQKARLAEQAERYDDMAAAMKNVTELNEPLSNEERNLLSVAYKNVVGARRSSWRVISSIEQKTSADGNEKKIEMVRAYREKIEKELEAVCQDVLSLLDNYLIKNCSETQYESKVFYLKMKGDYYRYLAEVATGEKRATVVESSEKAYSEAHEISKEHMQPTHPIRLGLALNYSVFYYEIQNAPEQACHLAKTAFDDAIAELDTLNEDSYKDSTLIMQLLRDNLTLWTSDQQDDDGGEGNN

inhibition, inactive:
O=C(CN1CCCN(S(=O)(=O)c2ccc(Br)cc2)CC1)Nc1ccccc1F -7.48%, CN(Cc1ccccc1)S(=O)(=O)c1ccc2c(c1)CCN2C(=O)C1CCC1 -4.53%, COc1ccc(C2C=C(c3ccc(-c4ccccc4)cc3)Nc3ncnn32)cc1 (centres undefined) -7.71%, CCc1ccc2oc(-c3cc(NC(=O)c4ccc(OC)cc4)ccc3Cl)nc2c1 -44.5%, CN1C(=O)c2ccccc2C(C(=O)N2CCC(Cc3ccccc3)CC2)C1c1c[nH]c2ccccc12 (centres undefined) 6.73%, CCOCCn1cnc2sc(C(=O)N3CCN(c4ccccn4)CC3)c(C)c2c1=O 1.28%, O=C1NCCCC1C(=O)NC1CCCCC1 (centres undefined) -10.1%, Cc1ccccc1CN1CCN(CC(=O)NCc2cccs2)C1=O -7.12%, O=C(O)c1ccc(N2NC(c3ccccc3)=CC2O)cc1 (centres undefined) -4.41%, Cc1ccc2nc3c(nc2c1)C(=O)c1ccccc1C3=O -16.2%, CSCCC(NS(=O)(=O)c1cccs1)C(=O)Nc1ccc(F)cc1 (centres undefined) -1.64%, COc1cc(NS(=O)(=O)c2ccc3c(c2)CCN3C(C)=O)cc(OC)c1 0.2%, CCOc1ccc(S(=O)(=O)N2CCC(C)CC2)c2ccccc12 -10.1%, COC(=O)c1ccccc1NC(=O)CCCn1nc([N+](=O)[O-])c(Cl)c1C -3.89%, O=C(COc1ccc(C2CCCCC2)cc1)Nc1ccc(-c2nc3ncccc3o2)cc1 -12.3%, O=C(OCC(=O)N1CCCC1)c1ccco1 -8.04%, O=C(Nc1ccc(-c2nnc(-c3ccccc3)o2)cc1)C1CCCO1 (centres undefined) 5.13%, CCOc1ccccc1C(=O)Nc1ccc(I)cc1C -132%, CCNc1cc(Nc2ccccc2)c2c3c(onc13)-c1ccccc1C2=O -69.4%, COc1ccc(N=Cc2c(O)[nH]c3ccccc23)cc1OC -6.05%, O=C(CCCOc1ccc(Br)cc1)Nc1ncc(Cc2ccc(F)cc2)s1 -2.12%, Cc1ccccc1N=Cc1cccc([N+](=O)[O-])c1O 5.41%, CC(C)CN(CC(C)C)S(=O)(=O)c1ccc(Br)cc1 -5.87%, O=C(Nc1ccccc1C(F)(F)F)c1ccc(SC2CCCCC2)c([N+](=O)[O-])c1 -3.43%, O=C(Nc1cccc2c1C(=O)c1ccccc1C2=O)c1ccccc1Br -33.2%, CCCCNC(=O)C1c2ccccc2C(=O)N(C)C1c1c[nH]c2ccccc12 (centres undefined) -0.96%, O=C(NCCC1=CCCCC1)c1ccc2c(=O)n(Cc3cccc(Br)c3)c(=S)[nH]c2c1 -9.75%, O=C(Nc1c2c(nn1-c1ccc(F)cc1)CSC2)c1cccc(F)c1 -4.31%, CCOC(=O)C(NC(=O)c1ccc(OC)cc1)(NC1CCCCC1)C(F)(F)F (centres undefined) -6.18%, Cc1ccccc1N1C(=O)C2C3C=CC(C4CC34)C2C1=O (centres undefined) 8.35%, COC(=O)C1=C(C)NC2=C(C(=O)CC(c3ccccc3Cl)C2)C1c1ccc2c(c1)OCO2 (centres undefined) -2.26%, Cc1ccc(-c2cc(C(=O)OCC(C)C)c3cc(C)ccc3n2)cc1 3.92%, Cc1ccc2c(=O)c(CN3CCOCC3)c(C)[nH]c2c1C -4.4%, CCC(=O)N1CCc2cc(S(=O)(=O)CCC(=O)N3CCN(c4cccc(OC)c4)CC3)ccc21 3.36%, Cc1[nH]c2ccccc2c1C(=O)CSc1nc2ccccc2s1 -9.51%

inhibition, active:
COc1ccc(-n2ncc3c(N4CCCc5ccccc54)ncnc32)cc1 43.9%, CN1C(=O)c2cccc3c(N)ccc(c23)C1=O 85.5%, Cc1c(Cl)c(C)c([N+](=O)[O-])c(O)c1C=Nc1ccc(Br)cc1C(=O)O 46.9%, CCN(CC)c1ccc2cc(C(=O)NC(C)=O)c(=Nc3ccccc3OC)oc2c1 133%
